Molecules are shown by their SMILES. The campaign covered roughly 410,000 compounds. About 2,400 (0.59%) were called active. What follows is part of a selection rich in actives, with near analogues and random picks from the rest. A number with no mark means an inactive call. Rule as the data show it: active = max activation above about 30%; inactive = the rest.

Sequence of D(3) dopamine receptor (Homo sapiens) (P35462 whole entry, looked up): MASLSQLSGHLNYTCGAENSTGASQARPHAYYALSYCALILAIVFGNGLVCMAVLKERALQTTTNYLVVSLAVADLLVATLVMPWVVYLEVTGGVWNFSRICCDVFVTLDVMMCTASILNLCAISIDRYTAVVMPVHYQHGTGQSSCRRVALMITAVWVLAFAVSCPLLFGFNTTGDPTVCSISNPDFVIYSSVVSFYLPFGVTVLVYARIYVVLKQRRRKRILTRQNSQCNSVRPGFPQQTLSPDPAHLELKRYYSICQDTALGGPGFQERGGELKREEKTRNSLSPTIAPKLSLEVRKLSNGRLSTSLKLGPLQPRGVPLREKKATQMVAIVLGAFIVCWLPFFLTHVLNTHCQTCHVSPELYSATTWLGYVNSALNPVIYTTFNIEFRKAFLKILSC

In this test the target is D(3) dopamine receptor (Homo sapiens) (UniProt P35462). The test can be described thus: qHTS of D3 Dopamine Receptor Agonist: qHTS. Also: 0% is about no effect. The following applies: D3R DiscoveRx beta-arrestin cells, luminescence, 90 min; stronger effect = higher value. The text has this:
D3 DARs represent a very important target for the treatment of several neuropsychiatric disorders. Indeed, one of the most promising therapeutic applications for the D3 DAR is in the area of addiction and related disorders. […] These findings have been observed with a number of addictive substances including cocaine, amphetamine, nicotine, and alcohol. […] Antagonism of the D3 DAR may also be therapeutic in the treatment of schizophrenia or psychosis. […] Since the D3 DAR is expressed in areas of the CNS associated with the control of mood and emotion, it has been hypothesized that selective antagonism of the D3 DAR may be effective in treating psychosis without inducing the motor side effects typically seen with D2 DAR antagonists.
This part of the project aims to discover novel agonist.
NIH Chemical Genomics Center [NCGC]
NIH Molecular Libraries Probe Centers Network [MLPCN]
Assay Submitter (PI): David Sibley, NINDS
Freshly passaged cells are plated in 1536 well white, solid bottom plates at a density of 1500 cells/well in 3microl of complete media. After an overnight incubation at 37 degrees C in 5% CO2, cells are loaded with 23nl of test compound from the compound library (as well as dopamine controls) using a 1536 pintool and incubated at 37 degrees C for 90 minutes. Two microliters of DiscoveRx reagent is then added to all cells, and they are incubated for an additional 30 - 60 minutes at room temperature. Following incubation, luminescence is measured on a ViewLux CCD-based luminometer reader using a 20 sec exposure time.
Background: Quantitative high-throughput screening tests each substance at several concentrations.
`Cc1ccc(CCNC(=O)C2CCN(c3nnc(-n4cccc4CNc4ccc(C)cc4)s3)CC2)cc1`: the max activation was 56.2% (active).
The result for `O=C(CSc1nnc(Cn2cnc3ccccc32)o1)c1ccccc1` reads 2.49%; that for `CCc1ccc(-n2c(SCc3cc(=O)n4cc(Br)ccc4n3)nc3[nH]ncc3c2=O)cc1`, 18.2%; that for `COc1ccc(-c2cn3c(n2)sc2cc(C(=O)Nc4ccc(F)cc4)ccc23)cc1`, 13.3%.
With `Oc1ccc(-c2nc3ccc(Cl)cn3c2Nc2ccc3c(c2)OCO3)cc1` the figure was 6.89%; with `CC1(C)[C@@H]2CC[C@@]1(C)[C@H](OC(=O)CSC#N)C2`, -0.173%; with `Cc1c(OC(C)C(=O)N[C@@H](Cc2ccccc2)C(=O)O)ccc2c3c(c(=O)oc12)CCCC3` (some centres undefined), 37.1% (active).
The result for `COc1cc(NS(=O)(=O)c2cccs2)cc(OC)c1` reads -2.4%; that for `COC(=O)c1ccccc1NC(=O)c1cnn(-c2ccc(F)cc2)c1-n1cccc1`, -7.92%.
Regarding `C/C=C/C=N/NC(=O)c1ccncc1`, the max activation was -12.6%.
As to `COc1cccc(CNC(=O)CCc2nc(-c3ccc(C)cc3)no2)c1`, the max activation is -0.491%.
With `Cc1ccc(CSc2oc(-c3cccs3)nc2S(=O)(=O)c2ccc(C)cc2)cc1` the figure was 6.03%; with `Cc1ccc(S(=O)(=O)N2CCCc3cc(NS(=O)(=O)c4cc(C)ccc4C)ccc32)cc1`, 7.92%; with `COC(=O)c1c(-c2ccsc2)oc2ccc(-c3cc(OC)c(OC)c(OC)c3)cc12`, 45.2% (active).
Take `COc1ccc(-c2cc(-c3nc(-c4cc(OC)c(OC)c(OC)c4)no3)[nH]n2)c(OC)c1`: the max activation was 5.61%.
With `Cc1cc(C)cc(NC(=O)c2cnc3sc(N4CCCC4)nn3c2=O)c1` the figure was 19.3%; with `CCOC(=O)c1c(-c2ccc(OC)cc2)oc2ccc(OCc3ccc(C(=O)OC)cc3)cc12`, 9.24%; with `COc1ccc(-n2nnc(-c3nsc(NC(=O)c4ccc(C)c(C)c4)n3)c2C)cc1Cl`, 41.8% (active).
The result for `Cc1cccc(C)c1NC(=O)NC1=CCCN1C` reads 0.916%; that for `COc1ccc(NC(=O)CSc2nc3ncccc3[nH]2)c(OC)c1`, -5.62%; that for `O=C(Cn1cnc2c(oc3ccccc32)c1=O)Nc1ccc(OC(F)(F)F)cc1`, 2.62%.
Consider `COc1c(C)cc(C(=O)C2CCCN(S(=O)(=O)c3c(C)noc3C)C2)cc1C` (centres undefined), for which the max activation is 32.6% (active).
In the case of `COc1cccc(CNC(=O)C2CCC(CNS(=O)(=O)c3cccs3)CC2)c1` (centres undefined), the max activation is 2.62%.
With `COc1ccc2ncc3c(-c4ccc(C)c(C)c4)nn(CC(=O)NC4CCCC4)c3c2c1` the figure was -3.77%; with `CN(C)CCCSc1ccccc1NC(=O)/C=C/c1ccccc1`, -15.8%.
The result for `CN(Cc1ccccc1)C(=O)c1cccc(C(=O)N(C)Cc2ccccc2)c1` reads 115% (active).
`O=C(COc1ccc(Cl)cc1Cl)NCCCNC(=O)c1cnccn1`: the max activation is 5.48%.
In the case of `O=C(Nc1ncccc1O)c1ccc(S(=O)(=O)N2CCCC2)cc1`, the max activation is 1.73%.
The result for `CCOC(=O)c1cc(OC(=O)c2ccccc2Cl)n(-c2ccccc2)n1` reads -8.96%.
With `Cc1cc(C)cc(NS(=O)(=O)c2ccc(-c3cc(C)no3)s2)c1` the figure was -10.7%; with `O=C(Nc1ccc(O)cc1)c1ccccc1O`, -0.0653%; with `COC(=O)C1(S(=O)(=O)C2(C(=O)OC)CCCC2)CCCC1`, 31% (active).
The result for `Cc1cc(/C=C2/SC(=O)N(CC(=O)OC(C)C)C2=O)c(C)n1C` reads 30.2% (active).
As to `CC(C)(C)OC(=O)N1CCC(c2c(C(=O)NCc3ccccn3)cnn2-c2ccc(F)cc2)CC1`, the max activation was -0.963%.
Consider `COc1ccc(N2CC(C(=O)NCCN3C(=O)S/C(=C\c4cccnc4)C3=O)CC2=O)c(OC)c1` (centres undefined), for which the max activation is 2.93%.
With `CCOCCc1nn2c(=O)cc(COC(=O)CNC(=O)c3ccc(C(C)(C)C)cc3)nc2s1` the figure was 6.28%.
With `O=C(CN1CCN(c2ncccn2)CC1)Nc1ccccc1C(F)(F)F` the figure was 5.01%; with `Cc1cccc(C(=O)OC(C)C(=O)NC2CCCc3ccccc32)c1O` (centres undefined), -10.5%.
The result for `O=C(/C=C/c1cccc(F)c1)NC1CC1` reads 7.01%.
Turning to `O=C(CSc1nc2c(c(=O)[nH]1)CN(Cc1ccc(F)cc1)CC2)Nc1ccccc1Cl`, the max activation is 6.55%.
The result for `CCN1CCN(C(=O)N[C@@H](C(=O)N[C@@H]2C(=O)N3[C@@H]2SC(C)(C)[C@H]3C(=O)O)c2ccccc2)C(=O)C1=O` reads -1.19%; that for `COC(=O)c1ccccc1NS(=O)(=O)c1ccc2c(c1)CCCN2C(C)=O`, -8.34%.
With `O=S(=O)(NCCS(=O)(=O)N1CCN(c2ccccc2)CC1)c1ccc(Cl)cc1` the figure was 0.296%; with `O=C(c1ccc(Br)o1)N1CCN(CCOc2ccccc2)CC1`, 54.7% (active); with `CC(C)(C)OC(=O)N1CCC(c2c(C(=O)N3CCN(c4cccc(Cl)c4)CC3)cnn2-c2cccc(Cl)c2)CC1`, -9.63%.
The result for `Cc1ccc(-c2nn3c(=O)cc(CN4CCN(C(=O)Nc5cccc(C(F)(F)F)c5)CC4)nc3s2)cc1` reads 5.13%; that for `CC(=O)OC[C@H]1O[C@@H](O[C@H]2[C@H](O)[C@@H](OC(=O)c3ccccc3C(=O)O)[C@H](O)O[C@@H]2COC(C)=O)[C@H](O)[C@@H](OC(=O)c2ccccc2C(=O)O)[C@@H]1O`, 2.74%.
As for `Cc1cc(C)c(-c2n[nH]c3c2C(c2ccccc2F)N(CCO)C3=O)c(O)c1` (centres undefined), the max activation was -0.594%.
The result for `COc1ccc(NC(=O)CSc2nc3ccccc3[nH]2)cc1` reads 0.0768%.
Regarding `CC(C)=CCc1ccc(O)c(=O)cc1C(C)C`, the max activation was -8.37%.
The result for `Cc1noc(C)c1C(=O)NC(C)c1ccc2c(c1)OCO2` (centres undefined) reads 17.7%; that for `CCc1ccc(CN(Cc2ccco2)C(=O)c2ccccc2Cl)cc1`, -16.7%.
The result for `COc1cc2ccccc2cc1C(=O)Nc1cccc(-c2nc3ccccc3o2)c1` reads 9.76%; that for `COCOc1cc(O)c(C(=O)/C=C/c2ccc(OCOC)c(OCOC)c2)c(OCOC)c1`, 32% (active).
In the case of `COc1cccc(CNC(=O)CN2C(=O)CCc3cc(S(=O)(=O)N4CCOCC4)ccc32)c1`, the max activation is 7.79%.
The result for `Cc1ccc(NC(=O)C2CCN(S(=O)(=O)c3cc(-c4noc(C)n4)ccc3C)CC2)c(C)c1` reads -12.1%.
The result for `Cn1c(=O)[nH]c(=O)c2c1nc(Br)n2CCCCSc1nc2ccccc2o1` reads 40.9% (active); that for `Cc1ccc(CNC(=O)C2CCCN2C(=O)NCc2ccccc2)cc1` (centres undefined), 4.63%; that for `COc1ccc2cc(CNc3ccc(OC)c(OC)c3)c(=O)n(CC(=O)Nc3ccccc3F)c2c1`, 2.84%.
As for `CCCn1nc(C(=O)OCc2nc(N)nc(Nc3ccccc3C)n2)c2ccccc2c1=O`, the max activation was 31.8% (active).
The result for `COCCCNC(=O)CSc1nc2ccc(N3CCOCC3)cc2c(=O)n1CCc1ccccc1` reads -3.98%; that for `CC(=O)NC(=O)c1ccccc1O`, -11.8%; that for `COc1ccccc1/C=C/C1=NC(=C\N(C)C)/C(=O)O1`, -12.1%.
The result for `CN1CC[C@H](c2c(O)cc(O)c3c(=O)cc(-c4ccccc4Cl)oc23)[C@H](O)C1` reads 6.48%.
The result for `Cc1ccc(N(Cc2ccc(C(=O)Nc3ccccc3C(=O)NCc3ccco3)cc2)S(C)(=O)=O)cc1C` reads 33.8% (active).
As for `CC(C)c1ccc(NC(=O)CN(C)S(=O)(=O)c2ccc3c(c2)c(=O)n(C)c(=O)n3C)cc1`, the max activation is 0.167%.
With `C/C(=N\NC(=O)CNc1cccc2ccccc12)c1ccc(Br)s1` the figure was 30.4% (active).
The result for `Oc1c(C(c2ccccc2Cl)N2CCOCC2)sc2nc(-c3ccco3)nn12` (centres undefined) reads -18%.
The result for `CS(=O)(=O)N1CCC(C(=O)N2CCN(c3ccccc3)CC2)CC1` reads 6.05%.
On to `O=C1CCN(CCc2ccccc2)CCN1CCOc1ccccc1`, for which the max activation is -27.1%.
With `NNc1nnc(NN)c2ccccc12` the figure was -0.65%; with `Cc1ccc(C)c(S(=O)(=O)n2nc(C)c(S(=O)(=O)N3CCC(C)CC3)c2C)c1`, 3.28%; with `CSc1ccc(CCNC(=O)C2CCN(c3nnc(-n4cccc4)s3)CC2)cc1`, -2.44%.
The result for `Cc1c(NS(=O)(=O)c2cccc(C(=O)Nc3ccc(SC(F)F)cc3)c2)c(=O)n(-c2ccccc2)n1C` reads 33.5% (active); that for `Cc1c(C(=O)OC(C)C)sc(NC(=O)c2cccnc2)c1C#N`, -1.22%.
The result for `O=C(c1ccco1)N1CCN(C(=O)c2ccc(COc3ccc(F)cc3)o2)CC1` reads 1.73%; that for `COc1cc(-c2c(-c3ccc4c(c3)OCO4)noc2C)ccc1F`, -40.8%; that for `COc1ccc(N2CCN(C(=O)CCSCc3ccccc3F)CC2)cc1`, 1.03%.
As to `COc1ccc(OC)c(CCNC(=O)c2nn(C)c3c2CS(=O)(=O)c2ccccc2-3)c1`, the max activation is 2.65%.
The result for `CC(=O)O[C@]1(C(C)=O)CC[C@H]2[C@@H]3CCC4=CC(=O)CC[C@]4(C)[C@@]3(F)[C@@H](O)C[C@@]21C` reads 9.73%; that for `CCCn1nc(C(=O)NNC(=O)CSCC(=O)Nc2cc(C)on2)c2ccccc2c1=O`, -7.71%.
With `CC(=O)N1CCN(c2ccccc2NC(=S)NC(=O)c2cc3ccccc3o2)CC1` the figure was -3.88%; with `CCCC(=O)N1CCN(c2nc3c(OC)ccc(C)c3s2)CC1`, 3.21%.
With `CCOc1ccc(NS(=O)(=O)c2ccc(N)cc2)nn1` the figure was -7.97%.

The record behind these values is PubChem BioAssay AID652048 (National Center for Advancing Translational Sciences (NCATS), 2013).
